The values below come from PubChem BioAssay (EPA / NIEHS).

SMILES strings stand for the structures. Some structures have more than one record in an assay (separate samples or runs), and their calls can disagree. Activity calls are given as the source filed them. How the source made its calls: active means hit-call score of the fitted dose curve at least 0.9, where 1 is the maximum; inactive means score below 0.9.

Sequence of Estrogen receptor (Homo sapiens) (P03372 whole entry, looked up): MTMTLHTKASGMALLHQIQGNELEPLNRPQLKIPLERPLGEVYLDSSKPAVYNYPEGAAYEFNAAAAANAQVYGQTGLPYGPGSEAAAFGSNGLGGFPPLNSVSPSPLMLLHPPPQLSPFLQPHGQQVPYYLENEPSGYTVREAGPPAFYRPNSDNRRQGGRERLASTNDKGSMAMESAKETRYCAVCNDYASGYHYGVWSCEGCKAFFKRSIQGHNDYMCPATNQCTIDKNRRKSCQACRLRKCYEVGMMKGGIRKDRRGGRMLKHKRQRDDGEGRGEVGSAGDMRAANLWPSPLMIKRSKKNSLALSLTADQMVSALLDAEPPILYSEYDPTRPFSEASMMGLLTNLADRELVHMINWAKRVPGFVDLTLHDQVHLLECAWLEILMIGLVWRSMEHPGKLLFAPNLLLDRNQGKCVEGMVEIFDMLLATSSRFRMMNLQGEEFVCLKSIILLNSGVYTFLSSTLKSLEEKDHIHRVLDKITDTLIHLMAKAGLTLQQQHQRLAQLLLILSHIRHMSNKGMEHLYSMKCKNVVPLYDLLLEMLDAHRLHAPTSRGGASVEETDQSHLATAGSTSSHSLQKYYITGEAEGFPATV

This test addresses Estrogen receptor (Homo sapiens) (UniProt P03372). The experiment in a line: OT_ERa_GFPERaERE_0480: Odyssey Thera (OT) 8-hour HeLa Transcription Induction Assay for Estrogen Receptor (AID 2283381). As for the experimental part: OT_ERa_GFPERaERE_0480 is a cell-based, single-readout assay that uses HeLa, a human cervix cell line, with measurements taken at 8 hours after chemical dosing in a 384-well plate.OT_ERa_GFPERaERE_0480 is one of one assay component(s) measured or calculated from the OT_ERa_GFPERaERE_0480 assay. It is designed to make measurements of fluorescent protein induction, a form of inducible reporter, as detected with optical microscopy: fluorescence microscopy signals by Microscopy technology.Data from the assay component OT_ERa_GFPERaERE_0480 was analyzed into 1 assay endpoint. This assay endpoint, OT_ERa_EREGFP_0480, was analyzed in the positive analysis fitting direction relative to DMSO as the negative control and baseline of activity. Using a type of inducible reporter, measures of receptor for gain-of-signal activity can be used to understand the reporter gene at the pathway-level as they relate to the gene ESR1. Furthermore, this assay endpoint can be referred to as a primary readout, because the performed assay has only produced 1 assay endpoint. To generalize the intended target to other relatable targets, this assay endpoint is annotated to the nuclear receptor intended target family, where the subfamily is steroidal.
All assay endpoints are quantified using high content image analysis algorithms.
On to `CCCCOCCO`, for which the call was inactive.

On to `CC(=O)NC1(c2cccc(F)c2)CCN(CC[C@@]2(c3ccc(Cl)c(Cl)c3)CN(c3ccccc3)C(=O)CO2)CC1`, for which the call was inactive. Take `CC(C)(C)c1ccc(O)c(C(C)(C)C)c1`: the result was inactive. For orientation: AC50 means the concentration giving half of the maximal activity seen. On to `Cc1cc(CCN2CCN(c3nsc4ccccc34)CC2)cc2c1NC(=O)CC2(C)C`, for which the concentration at half-maximal activity (AC50) is 16.1 µM (active). `OCCC(F)(F)C(F)(F)C(F)(F)C(F)(F)C(F)(F)C(F)(F)F`: the molecule was called inactive.

Take `CCc1ccc(CCOc2ccc(CC3SC(=O)NC3=O)cc2)nc1` (stereo not given): the molecule was called inactive. Take `Cc1ccc(S(=O)(=O)O)c(C)c1`: the AC50 was 24 µM (active) and the outcome was inactive. Turning to `CC1=C(/C=C/C(C)=C/C=C/C(C)=C/C(=O)O)C(C)(C)CCC1`, the molecule was classed as inactive. Turning to `COCC(C)O` (stereo not given), the outcome was inactive. The same measure, in the same setting: the same measure for `O=C(OCCOCCOC(=O)c1ccccc1)c1ccccc1`: “inactive”. On to `CCCCC(CC)COC(=O)CCCCC(=O)OCc1ccccc1` (stereo not given), for which the result was inactive. Still for that read-out and setting: the same measure for `Cc1cc(C)c(O)c(C)c1`: “inactive”. On the same count and under the same terms, the same measure for `c1ccc2cc3c(ccc4ccccc43)cc2c1`: “inactive”; for `CC[C@H](C)[C@@H](C(=O)O)n1sc2ccccc2c1=O`: “inactive”; for `CCCCCCCCC(=O)O`: “inactive”. Consider `CCCCCCCCCCCCc1ccccc1S(=O)(=O)O`, for which the AC50 is 96 µM (active). On to `CC(C)(C)c1cc(C(C)(C)C)c(O)c(C(C)(C)C)c1`, for which the molecule was classed as inactive. Take `CC(C)CCCCCCOC(=O)CCCCC(=O)OCCCCCCC(C)C`: the call was inactive. In the case of `Oc1cc2ccccc2c2ccccc12`, the AC50 is 28.9 µM (active). `O=[N+]([O-])c1ccc(O)cc1`: the outcome was inactive. Take `CCCCCCCCCCCCCC[N+](C)(C)C`: the result was inactive. In the case of `OC1CCCCC1`, the result was inactive. As to `O=C(O)c1ccccc1C(c1ccc(O)cc1)c1ccc(O)cc1`, the call was inactive. Same read-out and setting: under `C[C@@H]1C[C@H]2[C@@H]3CCC4=CC(=O)C=C[C@]4(C)[C@@]3(F)[C@@H](O)C[C@]2(C)[C@@]1(O)C(=O)COP(=O)(O)O` stands “inactive”; under `CCN(CC)CCNc1ccc(CNC=O)c2sc3ccc(OC)cc3c(=O)c12`, “inactive”. Turning to `O=C(O)Cc1cc(I)c(Oc2cc(I)c(O)c(I)c2)c(I)c1`, the concentration at half-maximal activity (AC50) was 44.5 µM (active).

For the molecule `OCCC(F)(F)C(F)(F)C(F)(F)C(F)(F)C(F)(F)C(F)(F)C(F)(F)C(F)(F)F`, the molecule was called inactive. For `c1ccc2c(c1)Cc1ccccc1-2`, the result was inactive. In the case of `Nc1cccc2c(N)cccc12`, the outcome was inactive. `O=C1OC2(c3ccccc31)c1cc(Br)c(O)c(Br)c1Oc1c2cc(Br)c(O)c1Br`: the result was inactive.

`CCOC(=O)CC(O)(CC(=O)OCC)C(=O)OCC`: the call was inactive. Same read-out and setting: under `COc1ccc([N+](=O)[O-])cc1N` stands “inactive”; under `N#C[C@@H]1CC(F)(F)CN1C(=O)CNC1CC2CCC(C1)N2c1ncccn1` (stereo not given in full), “inactive”; under `CC(O)CO` (stereo not given), “inactive”. Take `CCCCCCCCOC(=O)CCCCCCCCC(=O)OCCCCCCCC`: the result was inactive. `Cc1oc(-c2ccccc2)nc1CCOc1ccc(C[C@H](Nc2ccccc2C(=O)c2ccccc2)C(=O)O)cc1`: the half-maximal activity concentration (AC50) is 82.9 µM (active). With `C=C(C)C(=O)OCCC(F)(F)C(F)(F)C(F)(F)C(F)(F)C(F)(F)C(F)(F)F`, the result was inactive. Consider `COCC(C)OCC(C)O` (stereo not given), for which the result was inactive. In the case of `COC(=O)CCCCC(=O)OC`, the outcome was inactive.
